The source of these data is the supplement of paper PMC3545927.

The target of this assay is furin, P09958. Description: furin cleavage Z-score vs untreated control; higher = more cleavage, active = 3.5 or more, inactive = 1 or less, 8 variable residues between constant flanks. In outline: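 Peptides 8 residues long, fused to a cDNA oligonucleotide, were fixed to magnetic beads by the N-terminus and exposed to purified furin. The 0.01 ml reactions contained 50 mM HEPES pH 7.5 with CaCl2 and NaCl at 1:10 enzyme:substrate and ran 7.5, 15 or 30 min. For the cleavage Z-score, log counts of sequenced released DNA were compared with furin-free reactions, lowess-adjusted and scaled by median absolute deviation.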

Some of the results follow. No count for the full screen is at hand.

furin, P09958, sequence (P09958 whole entry, the tested form may be a part): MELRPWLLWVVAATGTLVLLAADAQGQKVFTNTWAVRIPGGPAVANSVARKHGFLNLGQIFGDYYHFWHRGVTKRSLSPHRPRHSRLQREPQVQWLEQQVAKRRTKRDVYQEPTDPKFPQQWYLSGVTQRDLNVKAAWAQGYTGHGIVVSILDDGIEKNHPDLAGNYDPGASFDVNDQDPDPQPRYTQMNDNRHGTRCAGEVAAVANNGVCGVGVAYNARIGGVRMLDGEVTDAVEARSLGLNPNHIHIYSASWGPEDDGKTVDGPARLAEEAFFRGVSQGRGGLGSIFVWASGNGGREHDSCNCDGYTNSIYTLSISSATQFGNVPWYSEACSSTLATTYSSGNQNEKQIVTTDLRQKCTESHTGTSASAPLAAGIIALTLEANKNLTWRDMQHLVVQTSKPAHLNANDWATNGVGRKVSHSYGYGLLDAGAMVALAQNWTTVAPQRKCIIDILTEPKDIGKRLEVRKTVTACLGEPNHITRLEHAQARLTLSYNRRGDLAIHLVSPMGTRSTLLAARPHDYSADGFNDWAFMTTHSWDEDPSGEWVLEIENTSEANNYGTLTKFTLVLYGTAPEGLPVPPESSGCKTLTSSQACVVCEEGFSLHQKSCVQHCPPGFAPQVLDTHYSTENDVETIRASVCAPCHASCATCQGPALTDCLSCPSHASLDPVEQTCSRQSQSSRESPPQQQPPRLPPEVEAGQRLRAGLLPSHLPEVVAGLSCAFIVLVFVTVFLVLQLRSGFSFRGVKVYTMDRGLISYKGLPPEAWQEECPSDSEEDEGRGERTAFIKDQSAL

With CAESKRLVDTAGNASASA [FS-1880], the “furin cleavage Z-score” value is, setting by setting: (7.5 min) -0.698 (inactive); (15 min) 0.318 (inactive); (30 min) 0.434 (inactive).

For the sequence CAEVVTSTTVAGNASASA [HC2238], the “furin cleavage Z-score” value is, setting by setting: (7.5 min) -0.88 (inactive); (15 min) -1.41 (inactive); (30 min) 0.307 (inactive).

In the case of CALHKRQVGDAGNASASA [FS-1675], the “furin cleavage Z-score” value runs as follows: (7.5 min) -0.324 (inactive); (15 min) -0.439 (inactive); (30 min) 0.074 (inactive).

As to CARQPRSNGDAGNASASA [FS-2292], the “furin cleavage Z-score” value is, setting by setting: (7.5 min) 0.463 (inactive); (15 min) -0.49 (inactive); (30 min) 1.56.

As for CAKVKRSQGDAGNASASA [FS-1985], the “furin cleavage Z-score” value by setting is: (7.5 min) 3.98 (active); (15 min) 3.48; (30 min) 3.75 (active).

CAGFDRKKRGAGNASASA [FS-238]: the “furin cleavage Z-score” value runs as follows: (7.5 min) 9.36 (active); (15 min) 9.95 (active); (30 min) 8.88 (active).

On to CALRNRLFRGAGNASASA [FS-359], for which the “furin cleavage Z-score” value is 0.887 (inactive) (7.5 min), 1.52 (15 min) and -0.676 (inactive) (30 min).

With CAQRNLKKRGAGNASASA [FS-914], the “furin cleavage Z-score” value was 10.1 (active) (7.5 min), 13.1 (active) (15 min) and 11.1 (active) (30 min).

For CALRTREKRGAGNASASA [FS-549], the “furin cleavage Z-score” value is, setting by setting: (7.5 min) 7.16 (active); (15 min) 7.31 (active); (30 min) 5.83 (active).

As for CATTPHSGSWAGNASASA [HC49], the “furin cleavage Z-score” value (7.5 min) was -0.934 (inactive), the “furin cleavage Z-score” value (15 min) is -0.777 (inactive) and the “furin cleavage Z-score” value (30 min) is -0.65 (inactive).

Turning to CAEDRDRSELAGNASASA [HC488], the “furin cleavage Z-score” value runs as follows: (7.5 min) 0.995 (inactive); (15 min) 1.63; (30 min) 0.694 (inactive).

In the case of CARTPCSAHLAGNASASA [HC2473], the “furin cleavage Z-score” value is 0.852 (inactive) (7.5 min), -0.775 (inactive) (15 min) and 2.15 (30 min).

With CAITPCSAHLAGNASASA [HC2464], the “furin cleavage Z-score” value was -1.38 (inactive) (7.5 min), 0.00684 (inactive) (15 min) and -0.357 (inactive) (30 min).

For the sequence CATCPCSGSWAGNASASA [HC1860], the “furin cleavage Z-score” value by setting is: (7.5 min) -0.794 (inactive); (15 min) -0.696 (inactive); (30 min) -0.69 (inactive).

CAMTPCSGSWAGNASASA [HC1826]: the “furin cleavage Z-score” value was -0.934 (inactive) (7.5 min), -2.45 (inactive) (15 min) and -0.784 (inactive) (30 min).

With CAARGRYSRGAGNASASA [FS-1622], the “furin cleavage Z-score” value reads like this: (7.5 min) 1.05; (15 min) 0.971 (inactive); (30 min) 1.84.

As to CATFAVEKRGAGNASASA [FS-1289], the “furin cleavage Z-score” value reads like this: (7.5 min) 1.19; (15 min) 0.186 (inactive); (30 min) 0.573 (inactive).

With CAAPHREKRGAGNASASA [FS-398], the “furin cleavage Z-score” value was 10.8 (active) (7.5 min), 11.4 (active) (15 min) and 9.9 (active) (30 min).

As to CAEVVWSTWVAGNASASA [HC127], the “furin cleavage Z-score” value by setting is: (7.5 min) 0.227 (inactive); (15 min) 0.0628 (inactive); (30 min) -0.337 (inactive).

For CARMCRVAGWAGNASASA [FS-2046], the “furin cleavage Z-score” value by setting is: (7.5 min) 0.157 (inactive); (15 min) -0.469 (inactive); (30 min) 0.75 (inactive).

As to CARYRRCVGWAGNASASA [FS-2389], the “furin cleavage Z-score” value (7.5 min) was 3.27, the “furin cleavage Z-score” value (15 min) was 2.12 and the “furin cleavage Z-score” value (30 min) is 5.02 (active).

For the sequence CARYCRGVSAAGNASASA [FS-1941], the “furin cleavage Z-score” value is -0.864 (inactive) (7.5 min), -0.376 (inactive) (15 min) and -0.444 (inactive) (30 min).

CARYRRTVGIAGNASASA [FS-2851]: the “furin cleavage Z-score” value by setting is: (7.5 min) 2.96; (15 min) 3.86 (active); (30 min) 6.08 (active).

With CARYRRLTGDAGNASASA [FS-1843], the “furin cleavage Z-score” value (7.5 min) was -1.17 (inactive), the “furin cleavage Z-score” value (15 min) was -0.169 (inactive) and the “furin cleavage Z-score” value (30 min) was determined as 1.01.

Take CAKQRRIVGIAGNASASA [FS-2869]: the “furin cleavage Z-score” value by setting is: (7.5 min) 0.0283 (inactive); (15 min) -0.751 (inactive); (30 min) 0.888 (inactive).

Consider CAQCTTPCSGAGNASASA [HC1962], for which the “furin cleavage Z-score” value (7.5 min) was -0.946 (inactive), the “furin cleavage Z-score” value (15 min) was 0.921 (inactive) and the “furin cleavage Z-score” value (30 min) was -0.234 (inactive).

With CAYCTTPCSGAGNASASA [HC1949], the “furin cleavage Z-score” value by setting is: (7.5 min) -0.657 (inactive); (15 min) -1.14 (inactive); (30 min) -0.156 (inactive).

Consider CASEECSQHLAGNASASA [HC1677], for which the “furin cleavage Z-score” value was 1.1 (7.5 min), 1.14 (15 min) and 0.289 (inactive) (30 min).

For CAVPSRQSRAAGNASASA [FS-207], the “furin cleavage Z-score” value is 7.32 (active) (7.5 min), 8.36 (active) (15 min) and 8.3 (active) (30 min).

Consider CAVRSRMRRAAGNASASA [FS-1500], for which the “furin cleavage Z-score” value by setting is: (7.5 min) 11 (active); (15 min) 10.2 (active); (30 min) 8.12 (active).

With CACSFTTLPAAGNASASA [HC499], the “furin cleavage Z-score” value runs as follows: (7.5 min) -0.00686 (inactive); (15 min) 0.0583 (inactive); (30 min) 0.931 (inactive).

CAVRSRHLRAAGNASASA [FS-632]: the “furin cleavage Z-score” value (7.5 min) was 9.71 (active), the “furin cleavage Z-score” value (15 min) is 9.82 (active) and the “furin cleavage Z-score” value (30 min) is 8.62 (active).

For CAGPLWILQAAGNASASA [HC609], the “furin cleavage Z-score” value is, setting by setting: (7.5 min) 1.21; (15 min) -0.216 (inactive); (30 min) 0.172 (inactive).

Consider CALPSRQKKAAGNASASA [FS-1365], for which the “furin cleavage Z-score” value by setting is: (7.5 min) 0.168 (inactive); (15 min) 0.828 (inactive); (30 min) 1.92.

With CAPSFRDRRAAGNASASA [FS-1244], the “furin cleavage Z-score” value is 9.04 (active) (7.5 min), 11.1 (active) (15 min) and 9 (active) (30 min).

Regarding CAMEEISQHLAGNASASA [HC5], the “furin cleavage Z-score” value was 1.45 (7.5 min), 0.702 (inactive) (15 min) and -0.262 (inactive) (30 min).

As for CAHLHAPTGSAGNASASA [HC774], the “furin cleavage Z-score” value (7.5 min) was -0.0824 (inactive), the “furin cleavage Z-score” value (15 min) was 0.739 (inactive) and the “furin cleavage Z-score” value (30 min) is 0.623 (inactive).

CAPQDVKFPGAGNASASA [HC170]: the “furin cleavage Z-score” value by setting is: (7.5 min) 0.0199 (inactive); (15 min) -1.23 (inactive); (30 min) 0.673 (inactive).

Turning to CAVEGEVQIVAGNASASA [HC688], the “furin cleavage Z-score” value was -0.863 (inactive) (7.5 min), -0.579 (inactive) (15 min) and -0.88 (inactive) (30 min).

Turning to CARSLRSWLIAGNASASA [FS-1974], the “furin cleavage Z-score” value reads like this: (7.5 min) 0.545 (inactive); (15 min) 0.463 (inactive); (30 min) 0.528 (inactive).

Regarding CASITRMKRIAGNASASA [FS-719], the “furin cleavage Z-score” value (7.5 min) is 6.03 (active), the “furin cleavage Z-score” value (15 min) was 8.1 (active) and the “furin cleavage Z-score” value (30 min) was 7.63 (active).

With CALHRRQKRIAGNASASA [FS-821], the “furin cleavage Z-score” value reads like this: (7.5 min) 9.03 (active); (15 min) 10.1 (active); (30 min) 10.5 (active).

For CAMSTRKARIAGNASASA [FS-277], the “furin cleavage Z-score” value (7.5 min) was found to be 1.25, the “furin cleavage Z-score” value (15 min) is 1.83 and the “furin cleavage Z-score” value (30 min) was -0.362 (inactive).

Turning to CASIARQKRIAGNASASA [FS-562], the “furin cleavage Z-score” value (7.5 min) is 4.19 (active), the “furin cleavage Z-score” value (15 min) was 2.74 and the “furin cleavage Z-score” value (30 min) is 5.27 (active).

CAERLRQKRIAGNASASA [FS-1194]: the “furin cleavage Z-score” value runs as follows: (7.5 min) 4.13 (active); (15 min) 5.45 (active); (30 min) 4.4 (active).
